Data published in PubChem BioAssay (NCATS).
Records with an inconclusive call do not appear. The source made the active and inactive calls. Unless noted, the call rests on the fitted dose curve; in most records, active means well fitted curve in the direction sought with a large enough effect; inconclusive means small, poorly fitted or top-dose-only effect, or another doubt; inactive means no such curve, though single readings can be large; an effect the other way counts as inactive or inconclusive.

Columns and labels:
[1] = Stat Signaling Pathway (AID 446; active means well fitted curve in either direction with a large enough effect, not every such curve was filed as active;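 further: ME-180 cervical cancer cells given 40 pM IL-6 alongside compound; SIE-controlled beta-lactamase reporter measured as 460/530 nm FRET emission ratio; on the % scale 0 is the no-effect control and ±100 the full control effect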)
In short: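 ME-180 cells carrying a SIE-driven beta-lactamase reporter are stimulated with 40 pM IL-6 for 5 h at 37C in the presence of compound. The 460/530 nm FRET substrate ratio is read after 2.5 h at RT. Data are normalised to 300 pM IL-6 and to 125 nM JAK inhibitor controls.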

[2] = biological target: Glucocorticoid receptor (Homo sapiens) (UniProt P04150); experiment: GR-EFC Redistribution (AID 451; calls by dose curve; further: potency means the concentration at half of the fitted maximal effect); conditions: CHO-K1 GR-EFC translocation, beta-gal luminescence, 2 h
In short: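 CHO-K1 cells stably expressing nuclear-localized β-gal enzyme acceptor and GR fused C-terminally to the enzyme donor fragment; ligand-driven nuclear translocation restores β-gal by complementation. Compounds titrated up to 46 uM final, 2 h at 37 °C; luminescence read.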

[3] = biological target: Mitogen-activated protein kinase 10 (Mus musculus) (UniProt Q61831); experiment: JNK3 AlphaScreen Assay (AID 530; active means well fitted curve in either direction with a large enough effect, not every such curve was filed as active;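 further: kinase came from lysate of stimulated human HepG2 cells; signal reports phosphorylation of biotinylated GST-cJun 1-79 at Ser73 with 10 µM ATP; series mostly up to about 57 µM; on the % scale 0 is the no-effect control and ±100 the full control effect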)
In short: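 JNK3 came from HepG2 lysates pre-activated with IL-1beta and TNF-alpha and phosphorylated biotinylated GST-cJun (1-79) at 10 uM ATP, pH 7.6, room temperature. Compounds were titrated. AlphaScreen signal used anti-phospho-cJun (Ser73) antibody.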

[4] = Cell Viability - N2a (AID 540);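 further: plate controls were DMSO alone for no effect and tamoxifen control for full effect; nearly all actives have a fitted effect of over 45% in size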
In short: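 First, 1500 N2a cells per well incubate 5 hr at 37 °C; next, compounds are added and incubated 40 hr at 37 °C; finally CellTiter-Glo is added and luminescence read after 20 min, with AC50 derived by Hill modeling.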

[5] = Cell Viability - NIH 3T3 (AID 541);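 further: cells exposed to compound for 40 hours; plate controls were DMSO alone for no effect and tamoxifen positive control for full effect; nearly all actives have a fitted effect of over 25% in size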
In short: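 AC50 values reflect concentration-dependent loss of intracellular ATP in NIH 3T3 cells after 40 hr treatment in complete culture medium, quantified by luciferase-based luminescence.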

[6] = Cell Viability - HUV-EC-C (AID 542);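 further: cells exposed to compound for 40 hours; on the % scale 0 is the no-effect control and ±100 the full control effect; nearly all actives have a fitted effect of over 35% in size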
In short: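 Decrease in cellular ATP, quantified by luciferase luminescence, reflects toxicity in normal human vascular endothelial HUV-EC-C cells given compound for 40 hr in complete culture medium. Values are AC50s from concentration-response curves.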

[7] = Cell Viability - H-4-II-E (AID 543);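 further: cells exposed to compound for 40 hours; on the % scale 0 is the no-effect control and ±100 the full control effect; nearly all actives have a fitted effect of over 35% in size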
In short: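 Here, cytotoxicity is measured in the rat hepatoma line H-4-II-E as loss of intracellular ATP after 40 hr compound treatment, detected by luciferase luminescence.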

[8] = Cell Viability - SH-SY5Y (AID 544);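 further: cells exposed to compound for 40 hours; 0% = DMSO alone and -100% = 100 µM tamoxifen; nearly all actives have a fitted effect of over 55% in size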
In short: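 Cytotoxicity is scored as a concentration-dependent fall in intracellular ATP in human SH-SY5Y cells treated 40 hr in complete culture medium. Potency is expressed as AC50 from a Hill equation fit.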

[9] = Cell Viability - Renal Proximal Tubule (AID 545);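 further: cells exposed to compound for 40 hours; 0% = DMSO only and -100% = 100 µM tamoxifen; nearly all actives have a fitted effect of over 40% in size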
In short: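 Primary rat renal proximal tubule cells (1000/well) were treated with compounds for 40 hr at 37 °C in complete medium. Intracellular ATP was measured by CellTiter-Glo luminescence, and AC50 values came from Hill-equation fits of concentration-response data.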

[10] = biological target: Glucocorticoid receptor (Homo sapiens) (UniProt P04150); experiment: GR-GFP Redistribution (AID 450;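 active means compounds whose dose series gives a full or clear partial fitted curve of increased nuclear translocation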; further: potency means the concentration at half of the fitted maximal effect); conditions: U2OS GR-GFP nuclear translocation, laser cytometry, 2 h

Glucocorticoid receptor (Homo sapiens), sequence (P04150 whole entry, looked up, the tested form may be a part): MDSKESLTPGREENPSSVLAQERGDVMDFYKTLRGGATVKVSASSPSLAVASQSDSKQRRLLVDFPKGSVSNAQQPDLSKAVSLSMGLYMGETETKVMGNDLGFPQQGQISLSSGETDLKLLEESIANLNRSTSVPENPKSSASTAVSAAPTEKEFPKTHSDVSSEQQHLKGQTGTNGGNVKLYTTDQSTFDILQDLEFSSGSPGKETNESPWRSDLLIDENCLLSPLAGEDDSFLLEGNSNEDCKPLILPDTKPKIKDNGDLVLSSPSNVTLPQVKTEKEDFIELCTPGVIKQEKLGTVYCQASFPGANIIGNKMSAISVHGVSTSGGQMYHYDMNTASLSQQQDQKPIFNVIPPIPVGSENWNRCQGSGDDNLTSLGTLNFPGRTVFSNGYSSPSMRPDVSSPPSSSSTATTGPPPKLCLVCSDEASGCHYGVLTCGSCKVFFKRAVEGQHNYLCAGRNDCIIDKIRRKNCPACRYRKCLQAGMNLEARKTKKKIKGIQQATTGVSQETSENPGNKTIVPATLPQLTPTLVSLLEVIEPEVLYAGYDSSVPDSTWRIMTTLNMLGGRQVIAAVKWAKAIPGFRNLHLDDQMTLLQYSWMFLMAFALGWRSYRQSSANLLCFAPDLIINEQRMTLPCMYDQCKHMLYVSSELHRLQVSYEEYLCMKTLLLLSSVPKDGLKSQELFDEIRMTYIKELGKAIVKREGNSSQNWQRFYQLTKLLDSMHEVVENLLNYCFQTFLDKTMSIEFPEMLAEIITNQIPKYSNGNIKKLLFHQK

O=C(O)c1cc2ccccc2c(Cc2c(O)c(C(=O)O)cc3ccccc23)c1O
inactive: outcome [1] | Potency [2] > 9.22 µM | activity change, negative = inhibition [3] 3.49% [at 11.4 µM]

COC(C)=O
inactive: outcome [3] | outcome [4] | outcome [5] | outcome [6] | outcome [7] | outcome [8] | outcome [9]

O=C(O)CC(O)(CC(=O)O)C(=O)O
inactive: outcome [3] | outcome [4] | outcome [5] | outcome [6] | outcome [7] | outcome [8] | outcome [9]

CCc1ccccc1OC[C@@H](O)CN[C@H]1CCCc2ccccc21
inactive: Potency [10] > 46 µM | Potency [2] > 46 µM | outcome [3]

CC(=O)C1=C(O)C=C2Oc3c(C(C)=O)c(O)c(C)c(O)c3[C@]2(C)C1=O
inactive: Potency [10] > 46 µM | Potency [2] > 46 µM | outcome [3]

C=Cc1ccccc1
inactive: outcome [3] | outcome [4] | outcome [5] | outcome [6] | outcome [7] | outcome [8] | outcome [9]

COc1ccc2[nH]c(=O)c3c(c2c1)OC(C)(C)C=C3
inactive: Potency [10] > 46 µM | Potency [2] > 46 µM | outcome [3]

CCCCCCCCCC(=O)O
inactive: outcome [3] | outcome [4] | outcome [5] | outcome [6] | outcome [7] | outcome [8] | outcome [9]

Cc1ccc(OC[C@H](O)[C@H](C)NC(C)C)c2c1CCC2
inactive: outcome [1] | Potency [10] > 46 µM | Potency [2] > 46 µM | outcome [3]

CC(C)CCNC(=O)[C@H](CC(C)C)NC(=O)[C@H]1O[C@@H]1C(=O)O
inactive: outcome [1] | Potency [10] > 20.6 µM

CN(C)Cc1ccccc1
inactive: outcome [3] | outcome [4] | outcome [5] | outcome [6] | outcome [7] | outcome [8] | outcome [9]

COc1cc(C[C@H]2C(=O)OC[C@@H]2Cc2ccc(OC)c(OC)c2)ccc1O
inactive: Potency [2] > 46 µM | outcome [3]

C[C@]12CC[C@@H]3c4ccc(OS(=O)(=O)O)cc4CC[C@H]3[C@@H]1CCC2=O
inactive: outcome [1] | Potency [10] > 20.6 µM

COC1=CC(=O)C[C@@H](C)[C@@]12Oc1c(Cl)c(OC)cc(OC)c1C2=O
inactive: Potency [10] > 46 µM | Potency [2] > 46 µM | outcome [3]

CN(C)CCCn1cc(C2=C(c3c[nH]c4ccccc34)C(=O)NC2=O)c2ccccc21
inactive: Potency [10] > 46 µM | Potency [2] > 46 µM

NCCCC(=O)O
inactive: Potency [10] > 46 µM | Potency [2] > 46 µM | outcome [3]
